Reference: PubChem BioAssay (NCATS)
Inconclusive results are not listed. Active and inactive are the calls of the source. The call rests on the fitted dose curve; in most records, active means well fitted cell-killing curve with a large enough effect; inconclusive means small, poorly fitted or top-dose-only effect, or effect the other way; inactive means no such curve, though single readings can be large or run the other way.

Key:
[1] = Viability qHTS for spleen associated tyrosine kinase inhibitor (SYKi) naive MV4-11 cells (AID 1963823); further: nearly all actives have a fitted effect of over 40% in size
Procedure, shortened: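 Read-out: CellTiter-Glo luminescence. Exposure: 72 hr, 37 C, 5% CO2, 95% humidity. Cells: MV4-11 without SYK inhibitor history, 500/well, qHTS format.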

[2] = Viability qHTS for spleen associated tyrosine kinase inhibitor (SYKi) drug resistant MV4-11 cells (AID 1963824); further: nearly all actives have a fitted effect of over 35% in size
Procedure, shortened: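 CellTiter-Glo luminescence, read 10 min after reagent addition, reports viability after a 72 hr compound exposure. Cells are an MV4-11 line made resistant to SYK inhibition, seeded at 500 per well onto compound-containing plates.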
Potency means the concentration at half of the fitted maximal effect.

SMILES	viability (% of control) [1]	viability, % of control [2]	Potency [1]	Potency [2]
CCCCCCCCCCCCC/C=C/[C@@H](O)[C@H](CO)N(C)C	70.8% [at 4.97 µM] (inactive)	82.6% [at 4.97 µM] (inactive)	–	–
COc1cc(C2Oc3c(O)cc(CCCO)cc3C2CO)ccc1O[C@H]1O[C@H](C)[C@@H](O)[C@H](O)[C@@H]1O (some centres undefined)	–	–	inactive	inactive
OCC(CO)(CO)NCC(O)Cn1c2ccc(Cl)cc2c2cc(Cl)ccc21 (centres undefined)	–	–	20.6 µM (active)	11.6 µM (active)
C[C@]1(OC(=O)/C=C\c2ccc(O)cc2)C[C@@H](O)[C@]2(O)C=CO[C@@H](O[C@@H]3O[C@H](CO)[C@@H](O)[C@H](O)[C@H]3O)C12 (some centres undefined)	–	–	inactive	inactive
NCCOCCOCCNC(=O)Cc1ccc(Nc2nc(NCc3ccc(F)cc3)nc(NCC3CCCCC3)n2)cc1	–	–	2.31 µM (active)	4.61 µM (active)
COc1cc2c(cc1OC)C(C(C(=O)N(CCc1ccc(OC)c(OC)c1OC)CCc1ccc(OC)c(OC)c1OC)c1ccccc1)=NCC2 (centres undefined)	–	–	15 µM (active)	21.1 µM (active)
C=CC(C)(C)O[C@@H]1O[C@H](CO[C@@H]2OC[C@](O)(CO)[C@H]2O)[C@@H](O)[C@H](O)[C@H]1O	–	–	inactive	inactive
